Data published in ChEMBL document CHEMBL4888484, “Replenishing the malaria drug discovery pipeline: Screening and hit evaluation of the MMV Hit Generation Library 1 (HGL1) against asexual blood stage Plasmodium falciparum ,using a nano luciferase reporter read-out” (2022).
Screen size: about 150,000 compounds; about 540 (0.36%) showed an effect of 50% or more. The sample as a whole holds a higher share of strong results than the screen did.

tested on: Plasmodium falciparum; assay: Primary screen in NF54 nanoGlo assay, in single point, at 2uM, 72h; a lower Z score goes with more inhibition; assay type: functional, Erythrocyte; conditions: timepoint 72 hour

| SMILES | % Inhibition | Z score |
| --- | --- | --- |
| CCCCN(C)c1cc([C@H]2C[C@@H](N)C2)nc(N)n1 | -3% | 0.38 |
| Cc1ccc(S(=O)(=O)n2cc(C)[nH]c2=O)cc1 | -23% | 2.15 |
| Cc1cccc(NC(=O)CN2CC(=O)NC[C@H]2c2ccccc2)c1C | -6% | 0.77 |
| COc1ccc(C(=O)Nc2ccc3nc4c(c(Nc5ccc(OC)c(OC)c5)c3c2)CCCC4)c(OC)c1 | -8% | 0.97 |
| Cc1ccc([N+]2=C3CCCCCN3C[C@]2(O)c2ccc(OC(F)F)cc2)cc1 | -12% | 1.97 |
| CN1C(=O)CC[C@@]12CCN(C(=O)Nc1ccc3c(c1)OCCO3)C2 | -5% | 0.78 |
| O=C(CN1C=CCC=C1c1nc(-c2ccc(Br)cc2)cs1)c1ccccc1 | 65% | -4.25 |
| COCC(C)(C)c1noc(-c2ccc(C(F)(F)F)c(=O)[nH]2)n1 | -6% | 0.62 |
| Cc1csc(S(=O)(=O)N2CC[C@H](n3cccn3)C2)c1 | 82% | 1.47 |
| CCCC(O)(CCC)CC(=O)N1CCN(C(=O)OCC)CC1 | -7% | 0.63 |
| Cc1cn2nc(C(=O)NCCc3ccc(S(N)(=O)=O)cc3)cc2c(=O)[nH]1 | -18% | 3.38 |
| Cc1nccc(NC(=O)N2C3CCC2CC(CCF)C3)n1 (stereo not drawn) | -5% | 0.79 |
| O=C(Cc1cccs1)N1CCC2(CCC(=O)N(CCc3cccnc3)C2)CC1 | 5% | -1.07 |
| COc1ccc(-c2nc3c(c(N4CCC[C@@H]4C)n2)CCOCC3)cc1 | -10% | 0.99 |
| CC(C)c1nccn1CC(=O)NC(C1CC1)C1CC1 | 1% | -0.12 |
| CN1CC[C@H](CN(C)Cc2ccc3cc(O)ccc3c2)C1 | 56% | -7.71 |
| O=C(NCC1CCOCC1)c1ccc(-c2ccc(C(F)(F)F)cn2)cc1 | 1% | -0.21 |
| OC1(c2csc(CN3CCOCC3)n2)CCN(Cc2ccccn2)CC1 | -9% | 1.39 |
| COc1cc(C)c2[nH]c3c(c(=O)c2c1)CN(CC(=O)Nc1ccc2c(c1)OCCO2)CC3 | 52% | -1.23 |
| O=c1[nH]c2ccc(NCc3cc(Cl)ccc3OCc3ccccc3F)cc2[nH]1 | 2% | -0.36 |

| SMILES | % Inhibition | Z score |
| --- | --- | --- |
| CC1(C)CN(Cc2nnc(C3CC3)o2)CCN1Cc1ccccc1 | -3% | 0.43 |
| CC[n+]1c(/C=C/N(C)c2ccccc2)oc2ccccc21 | 80% | -10.29 |
| Cc1cc(NC(=O)c2ccc(Cl)c(F)c2)nc(=O)[nH]1 | -4% | 0.38 |
| O=C(c1cccc(-n2cnnn2)c1)N1CCN(C(c2ccccc2)c2ccccc2)CC1 | 10% | -1.28 |
| Cc1ccc(C(=O)c2nocc2C(=O)c2cccnc2)cc1 | 1% | -0.19 |
| CN(C)c1noc(CN2CCc3c(F)cc(F)cc3C2)n1 | 10% | -0.88 |
| CCCCN1C(=O)c2ccccc2N2C(=O)CC[C@@]12C(=O)Nc1nccs1 | 25% | -2.95 |
| Clc1ccc(-c2nnc(-c3ccco3)c3nocc23)cc1 | 3% | -0.41 |
| COc1ccc(CCc2nc(NC(=O)c3nc(C)sc3C)n[nH]2)cc1OC | 71% | -9.67 |
| CCCN(C(=O)Nc1cc(Cl)ccc1OC)c1nc(-c2ccc(C3CCCCC3)cc2)cs1 | -14% | 2.04 |
| CNc1nc(N2C[C@H](C)[C@@](O)(C3CC3)C2)nc2c1CCC2 | 100% | -0.11 |
| Cc1cc(N2CCC[C@H](CNC(=O)CN3CCOCC3)C2)nc2cc(F)ccc12 | -15% | 1.9 |
| Cc1[nH]c2ncnc(NC(=O)c3cccc(S(=O)(=O)NC4CC4)c3)c2c1C | -21% | 3.01 |
| CCNC(=O)c1cc(NCCc2nccn2Cc2ccccc2)ccn1 | -9% | 0.95 |
| O=C(CN(CC1CCCO1)C(=O)C1CC1(Cl)Cl)N1CCCC1 (stereo not drawn) | -19% | 1.85 |
| CCC[C@H](NC1CCN(C(=O)OC)CC1)C1CC1 | 7% | -0.96 |
| Cc1cc(NC(=O)COc2ccccc2)nn1-c1ccc(Cl)cc1 | -3% | 0.32 |
| CC[C@H](C)N(CC(=O)N(CCOC)Cc1cccn1Cc1ccccc1)C(=O)c1ccco1 | -8% | 1.33 |
| COc1ccc(-c2csc(-c3nc(-c4cccc(Cl)c4)cs3)n2)cc1 | -13% | 1.47 |
| C[C@@H](C1CC1)N(CC(=O)Nc1ccc(F)cc1F)C1CC1 | -12% | 1.76 |

| SMILES | % Inhibition | Z score |
| --- | --- | --- |
| CC(C)CNC(=O)[C@H](C)NCCn1cccn1 | -2% | 0.23 |
| CCc1cccc(NC(=O)N2CCN(c3nccs3)CC2)c1 | -2% | 0.21 |
| CN(CC[C@H]1CCCCO1)Cc1ccc2cc(O)ccc2c1 | -1% | 0.18 |
| O=C(c1cc(-c2ccco2)n[nH]1)N1CCC(N2CCC(Oc3ccccc3F)CC2)CC1 | 59% | -4.88 |
| CCOC(=O)c1cnc(N2CCN(Cc3cccnc3)CC2)s1 | -2% | 0.17 |
| CC(C)(C)OC(=O)N1CCC1CN1CCCC(c2nnc(N)o2)C1 (stereo not drawn) | 32% | -3.65 |
| COc1ccc2cc1Oc1cccc(c1)CO[C@H]1CCN(C(=O)CN3CCC(O)CC3)C[C@H]1NC(=O)CC2 | -23% | 2.88 |
| CN1CCC(N2CCC(CN(Cc3ccncc3)C3CCOCC3)CC2)CC1 | 0% | 0 |
| CC1(C)CCC(Nc2ccc(C(N)=O)nn2)CC1 | 77% | -11.08 |
| COC(=O)c1ccc(C)c(OCc2cn3ccccc3c2C#N)c1 | -17% | 2.14 |
| C[n+]1ccc(-c2ncc(-c3ccccc3)o2)c2ccccc21 | 75% | -5.73 |
| O=C(NC1(c2ncon2)CCOCC1)c1cc2ccccn2c1 | -4% | 0.42 |
| CC1=C(C(=O)N2C[C@H]3CC=CC[C@H]3C2)C(C)NC(=O)N1 (stereo partly drawn) | -13% | 2.39 |
| Cc1ccc(S(=O)(=O)NCCn2c3ccccc3c3c(C)cc(C)nc32)cc1 | -5% | 0.73 |
| CCC(=O)NCc1nc2c(n1C)CN(C(=O)c1ccc(CC)cc1)CC2 | 2% | -0.2 |
| CN1CC[C@H](N(C)C(=O)c2ccc(-c3ccc4c(=O)[nH]ccc4c3)cc2)C1 | -4% | 0.47 |
| Cc1cc(=O)[nH]c(-n2nc(C3CC3)cc2NC(=O)C(C)(C)Oc2ccc(Cl)cc2)n1 | 84% | -15.44 |
| COc1ccc(C(=O)c2cnc3cc(Cl)ccc3c2-c2ccccc2)cc1 | -12% | 1.39 |
| O=S(=O)(NC1CCc2ccc(Cl)cc21)[C@H]1COC[C@@H]1O (stereo partly drawn) | -11% | 1.47 |
